Assays:
Experiment in all cases: PBM binding z-score (relative to random genomic background probes); higher = stronger binding; sequences stand for … in GC…GCGATTGACAGCGTAGAATGAAGG
[1] = tested on: RARb homodimer (NR concentration 270 nM)
Procedure, shortened: (§1)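 Scanned fluorescence from custom Agilent 4×180K protein-binding microarrays was regression-normalized. Binding z-scores use random background probes as reference. Ligand-free nuclear receptor dimers were incubated on the arrays for 1 h and detected with antibodies against each partner (one per run).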

[2] = tested on: RARg:RXRa (NR concentration 270 nM, RXRa partner concentration 90 nM)
Procedure, shortened: as §1

[3] = tested on: RARg homodimer (NR concentration 270 nM)
Procedure, shortened: as §1

[4] = tested on: RXRa DBDmut IVT, anti-RXR (DBD mutation: RXRa K156A/R161A, NR concentration 90 nM)
Procedure, shortened: as §1

[5] = tested on: RXRa homodimer (NR concentration 180 nM)
Procedure, shortened: as §1

[6] = tested on: THRa:RXRa (NR concentration 90 nM, RXRa partner concentration 90 nM)
Procedure, shortened: as §1

[7] = tested on: THRa homodimer (NR concentration 90 nM)
Procedure, shortened: as §1

[8] = tested on: VDR homodimer (NR concentration 270 nM)
Procedure, shortened: as §1

| Sequence | PBM binding z-score [1] | PBM binding z-score [2] | PBM binding z-score [3] | PBM binding z-score [4] | PBM binding z-score [5] | PBM binding z-score [6] | PBM binding z-score [7] | PBM binding z-score [8] |
| --- | --- | --- | --- | --- | --- | --- | --- | --- |
| CGTCAAAGTTCAAGGTTACGTAACAGAAAGCAGC | 4.45 | 5.57 | 6.33 | 4.73 | 4.85 | 3.43 | 1.33 | 3.55 |
| ACTAGCAGGCCAAAGGTCACTCAAGATTAGTCCG | 4.87 | 6.14 | 5.41 | 0.861 | 6.31 | 3.6 | 0.91 | 1.58 |
| CGAACTAGGTGACCAGGACAGTGAAGAGGTTGGA | 1.03 | 0.633 | 0.705 | -0.229 | 0.65 | 1.36 | 0.885 | -0.155 |
| TCGAGTAGGTTTCGGGGGCATTCAGGGATGAAGA | 1.5 | 2.01 | 1.38 | 1.48 | 1.5 | 3.54 | 1.69 | 3.56 |
| CCTAGTTGGTCAGGGGGTCACACACCGGATATGA | 4.05 | 5.83 | 4.22 | 0.886 | 6.18 | 3.88 | 2.28 | 3.16 |
| CAAAATAGGTCAAGAGGTCAAAGTCCGCTTCCCG | 6.03 | 8.39 | 7.82 | 2.72 | 8.82 | 4.28 | 1.76 | 3.91 |
| CGAACTAGGTCACCAGGACAGTGACGAGGTTGGA | 3.61 | 4.59 | 5.52 | 1.22 | 3.43 | 3.55 | 1.99 | 0.698 |
| CCTACAGGGCCAAAGGTCATTGATTCCAATGCTC | 4.75 | 6.13 | 5.66 | 1.95 | 7.35 | 3.46 | 0.651 | 2.73 |
| CGAACTGGGTCAAAGGACAGTGAAAGGCGACGTA | 2.58 | 3.7 | 3.67 | 0.996 | 3.11 | 1.95 | 0.161 | 0.185 |
| CCTACTGGGCCAAAGGTCAGTGATTCCAATGCTC | 4.33 | 4.71 | 4.48 | -0.00245 | 4.48 | 2.35 | 0.381 | 0.516 |
| CGAACTAGGTCAAAGGACAGCGAAAGGCGACGTA | 3.05 | 4.13 | 4.72 | 1.85 | 3.19 | 2.46 | 0.406 | 0.311 |
| TCATATAGGTGAAAGGTGAAAGTCGGTGTGGTAA | 2.31 | 3.45 | 1.46 | 2 | 4.53 | 2.15 | 0.384 | 0.0995 |
| CCGACTGGGGCAAAGGTTACGATACTCAGTACGA | 2.03 | 3.68 | 1.78 | 0.541 | 3.62 | 1.81 | -0.139 | -0.301 |
| ATATGTAGGTTAAGGTCATTCAGAAAGTAGGGAA | 4.18 | 4.81 | 4.96 | 2.75 | 4.96 | 4.41 | 4.8 | 4.05 |
| ATCGAAAGGTCGTGAGGTGAGTTTACAGAAAGGC | 3.38 | 4.69 | 4.07 | 2.26 | 5.37 | 3.57 | 1.5 | 3.12 |
| AATACAGGGACATCGTAGGCCAGAGTACGCACAG | 0.605 | 0.131 | 0.818 | 0.223 | -0.000453 | 1 | 0.426 | 0.53 |
| ATATGTACGTTAGGGTCATTCAGAAAGTAGGGAA | 2.98 | 3.78 | 2.71 | 2.3 | 4.98 | 3.78 | 2.87 | 3.98 |
| CGAACTAGGTCCCCAGGACAGTGAAGAGGTTGGA | -0.127 | -0.281 | -0.0988 | -0.51 | -0.31 | 0.965 | 0.258 | -0.533 |
| CTATGTAGGTTAAGGGGGTCGTTCAGTTTGAAAG | 2.42 | 2.9 | 2.06 | 1.7 | 2.93 | 2.7 | 1.62 | 4.04 |
| ATATGTAGGTTAGGGTCATACAGAAAGTAGGGAA | 3.48 | 4.25 | 3.47 | 2.26 | 5.6 | 4.1 | 3.09 | 3.03 |
| CCTGCTAGGTCAATGGTCAGCTAAAGCAGCTCGC | 3.08 | 3.62 | 4.47 | 1.7 | 2.3 | 2.29 | 0.588 | 0.186 |
| CCTTACGGTTCACTGACAGGTTATAGCATTTGGA | 1.26 | 3.49 | 0.922 | 3.31 | 2.05 | 1.53 | 0.708 | 2.95 |
| CAAACTAGGTCAAAGGTCAGAGTCGAGCCAACCA | 5.01 | 8.13 | 6.87 | 2.57 | 9.54 | 4.59 | 1.56 | 2.39 |
| CGAACTAGGCCACCAGGACAGTGAAGAGGTTGGA | 0.689 | 0.238 | 0.672 | -0.131 | -0.0253 | 0.954 | 0.3 | -0.183 |
| CAAACTAGGTCAAAGGTCAAAGTTGAGCCAACCA | 5.46 | 9.07 | 7.7 | 3.35 | 10.5 | 4.95 | 1.92 | 3.15 |
| ATATGTAGCTTAAGGGTCATTCAGGTTGGTTCGC | 3.64 | 3.62 | 2.82 | 1.95 | 4.27 | 3.27 | 1.02 | 4.07 |

— the supplement of paper PMC6555819
